Test results taken from PubChem BioAssay AID652054 (National Center for Advancing Translational Sciences (NCATS), 2013).
The campaign covered roughly 360,000 compounds. About 9,100 (2.5%) were called active. Inconclusive results (about 4%) are left out. Cut-off read from the data, not from the text of the source: active = max response below about -50%; inconclusive = no clear call, values can overlap the other calls; inactive = above that. The list comes from a sample in which actives are over-represented; it also holds similar structures and randomly drawn compounds.

molecular target: D(3) dopamine receptor (Homo sapiens) (UniProt P35462); experiment: qHTS of D3 Dopamine Receptor Antagonist: qHTS; conditions: D3R cells, DiscoveRx beta-arrestin luminescence, antagonist mode; hits give low values
How it was run: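 Cells expressing the human receptor were seeded at 1500 cells/well, incubated overnight at 37 degrees C in 5% CO2, then exposed to library compounds with dopamine controls for 90 minutes at 37 degrees C before luminescent detection.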
% is set by controls: 0 for no effect and ±100 for the full control effect.

Sequence of D(3) dopamine receptor (Homo sapiens) (P35462 whole entry, looked up): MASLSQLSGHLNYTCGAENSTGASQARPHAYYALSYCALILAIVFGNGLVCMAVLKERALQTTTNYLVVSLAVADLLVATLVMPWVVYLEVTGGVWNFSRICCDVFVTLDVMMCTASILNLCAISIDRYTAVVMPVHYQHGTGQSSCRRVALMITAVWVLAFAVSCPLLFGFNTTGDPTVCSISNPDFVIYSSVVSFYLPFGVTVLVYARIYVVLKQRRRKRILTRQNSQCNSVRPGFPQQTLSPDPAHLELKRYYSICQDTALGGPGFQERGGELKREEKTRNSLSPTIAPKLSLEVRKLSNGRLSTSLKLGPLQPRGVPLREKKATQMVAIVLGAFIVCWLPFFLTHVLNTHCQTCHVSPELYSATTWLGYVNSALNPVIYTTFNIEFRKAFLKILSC

Max response, negative = inhibition, inactive:
CC1(C(=O)NCC2CCOCC2)Cc2c(-c3cccc(C(N)=O)c3)ccnc2O1 (stereo unspecified) -8.42%
CCOC(=O)N1CCN(CCC(=O)Nc2cc(OC)ccc2OC)CC1 2%
CCN1CC=C2C(C#N)=C(N)C(C#N)(C#N)[C@H](c3ccoc3)[C@H]2C1 -11.8%
c1ccc2c(c1)nnn2-c1ccncc1 -16.5%
CCOc1ccc(/C=C2\SC(=S)N(NC(=O)c3ccncc3)C2=O)cc1OC -13.1%
COc1ccc(-c2cc3c(c4c2ccn4C)C2CCC3C2)cn1 (stereo unspecified) 12.4%
Cn1nccc1C(=O)N1CCCC(C(=O)c2ccc(Oc3ccccc3)cc2)C1 (stereo unspecified) 22.9%
CCC(CC)C(C(=O)NC1CCCC1)N1CCN(c2cc(C)nc3ccccc23)CC1 (stereo unspecified) 14.1%
CCNC(=O)C1(C)CCCN(Cc2noc(-c3ccccc3OC)n2)C1 (stereo unspecified) 23.6%
Cc1ccc2[nH]c(=O)c(CN3CCCCC3)c(-c3ccccc3)c2c1 16.1%
Cc1ccc(CN2CCN(Cc3ccc4ncccc4c3)CC2CCO)cc1 (stereo unspecified) -16%
O=S1(=O)CC(N2CCC(Cc3ccccc3)CC2)CN1Cc1ccccc1 (stereo unspecified) -2.05%
COc1ccc(-c2coc3c(C(=O)NC(C)C)cccc23)c(C)c1 71.6%
Cc1cc(=O)[nH]c(SCC(=O)Nc2ccc(Br)cc2)n1 -12.6%
CCCCc1ccc(S(=O)(=O)NC(=O)C2(C)CCN2C(=O)c2ccccc2)cc1 (stereo unspecified) 0.751%
COc1ccccc1N1CCN(CC(=O)NC(=O)NCc2ccco2)CC1 -22.2%
O=C(COC(=O)c1ccc(S(=O)(=O)N2CCCCCC2)cc1)Nc1ccccc1C(F)(F)F -1.68%
COc1ccc([C@H]2CC(=O)C=C(c3ccc(CO)cc3)C2)cc1 3.98%
Cc1ccc(C(=O)N/C(=C/c2ccc(-c3cccc([N+](=O)[O-])c3)o2)C(=O)NCCCN(C)C)cc1 10.3%
Cc1cn([C@H]2C[C@H](O)[C@@H](/C=C/C(=O)NCCCc3ccccc3)O2)c(=O)[nH]c1=O 0%
CCCCCCCCN1C(=O)[C@H](CC(=O)NCC23CC4CC(CC(C4)C2)C3)C[C@@]2(C(=O)OC)CCCCC=C12 9.16%
CCN(CC)CCNC(=O)c1ccc(NS(=O)(=O)c2ccc3c(c2)OCCO3)cc1 2.66%
Cc1nnc(SC(C)C(=O)c2c[nH]c3ccccc23)n1C1CC1 (stereo unspecified) 20.8%
Oc1[nH]c2ccccc2c1N=Nc1c(F)c(F)c(F)c(F)c1F 17.9%
COc1ccc(N2CCN(Cc3nnc(-c4ccccc4)o3)CC2)cc1 11.3%
COc1ccc2[nH]cc(CCN3C(=O)c4ccc(C(=O)O)cc4C3=O)c2c1 11.7%
CC(=O)OC[C@@H]1CN(Cc2ccccc2)C[C@H](n2cnc3c(NCc4ccco4)ncnc32)O1 14.6%
Cc1cc(NC(=O)c2cc3ccccc3o2)no1 3.37%
CC(C)CN1CCC1(C)C(=O)Nc1ccc(OC(F)F)cc1 (stereo unspecified) 12.7%
COc1ccc(C(O)c2nc(-c3ccc(OC)nc3)cs2)cc1 (stereo unspecified) -0.57%
CC1=C(C(=O)N(C)C)CC(CC(=O)NCCc2ccccn2)C(=O)N1CCC1=CCCCC1 (stereo unspecified) -22.1%
COc1ccc(OC)c(NC(=O)c2sc3nc(C)cc(C)c3c2N)c1 22.5%
CCCCCn1nnnc1C1c2ccccc2C(=O)N1Cc1ccco1 (stereo unspecified) -21.5%
COc1ccc(-c2ccc(C(=O)NC(C)C)c3occc23)c(C)c1 19.9%
Cc1cc(Br)cn2c(Cc3ccccc3C(F)(F)F)c(C3CCCCC3)nc12 -18.2%
O=C1C=C(c2ccc(Cl)cc2)C(=O)N1Nc1ccccc1 -22.9%
Cc1ccc(CN2CCN(/N=C/c3cccnc3)CC2)c(C)c1 -15%
COc1ccc(-c2nc(CS(=O)(=O)CC(=O)NCc3cccc(Br)c3)c(C)o2)cc1 8.07%
COc1ccc(C(=O)N2CCC(C(=O)Nc3ccc(C)cc3)CC2)cc1 9.09%
CC(=O)Nc1cc(-c2ccc(N3CCN(C)CC3)cc2)cn2c(-c3cccc(C(=O)N(C)C)c3)cnc12 9.1%
O=S1(=O)CC(N2CCN(CCO)CC2)CN1C1CCCC1 (stereo unspecified) 8.42%
CCOC(=O)[C@]12CCCC=C1N(Cc1cccc3ccccc13)C(=O)[C@H](CC(=O)NCC13CC4CC(CC(C4)C1)C3)C2 -25.2%
O=NN(CCCl)C(=O)NCCc1cccc[n+]1[O-] -1.68%
Cc1cccc(CN2CCN(C3CN(Cc4cn(Cc5ccccc5F)nn4)S(=O)(=O)C3)CC2)c1 (stereo unspecified) 6.92%
O=C(OCc1ccccc1)N1CCC2CC1c1cc(N3CCN(S(=O)(=O)c4cc(Cl)cc(Cl)c4)CC3)ccc12 (stereo unspecified) -1.81%
Cc1cccc(NC(=O)CCN2CC(C)CC(C)C2)c1 (stereo unspecified) -1.96%
O[C@H]1C[C@H](c2ccc(Cl)cc2)N(Cc2cccs2)C[C@@H]1n1cc(C2CC2)nn1 -1.65%
COc1ccccc1N1CCN(c2ccc([N+](=O)[O-])nc2)CC1 5.81%
O=C1c2ccccc2C(c2nc3ccccc3[nH]2)N1c1ccccc1 (stereo unspecified) 6.4%
COc1ccc(S(=O)(=O)NC(C)C)cc1C(=O)NC1CCCCC1 11.4%
CCNC(=O)C1(C)CCCN(C(=O)c2ccc3ccccc3n2)C1 (stereo unspecified) 0%
CCOC(=O)[C@]12CCCC=C1N(CCC1=CCCCC1)C(=O)[C@H](CC(=O)N1CCSCC1)C2 21.2%
CCOc1cc2[nH]c(=O)n(Cc3ccc(C(=O)NCCCN4CCCC4=O)cc3)c(=O)c2cc1OCC 6.17%
COc1ccccc1-c1sc2ccccc2c1-c1ccc(Br)nc1 -14.1%
COc1ccc(NC(=O)CCn2ccnc2)c(OC)c1 -22.6%
CSc1ncnc2c1ncn2CCCNCC(C)c1ccccc1 (stereo unspecified) 1.7%
COc1ccc(NC(=O)c2sc(=O)n(Cc3ccc(S(=O)(=O)N(C)C)cc3)c2C)cc1 14.5%
O=C(CN1CCN(S(=O)(=O)c2ccc(F)cc2)CC1)Nc1ccccc1F 0%
Cc1ccc2cc(/C=N/Nc3ccc(C(=O)O)cc3)c(Cl)nc2c1 13.3%
CCCCNC(=O)OC1CC2CC1[C@H]1CCCCN1C2=O (stereo partly specified) 2.26%
CCOc1ccc(C2/C(=C(/O)c3ccc4c(c3)CC(C)O4)C(=O)C(=O)N2CCCn2ccnc2)cc1 (stereo unspecified) -12.2%
COc1cccc(NC(=O)Nc2ccc(F)cc2)c1 3.65%
O=C1NC(Cc2ccccc2)c2nc3ccc(Br)cc3c(=O)n2-c2cc3ccccc3cc21 (stereo unspecified) -0.847%
COc1cc(NC(=O)c2cc(-c3ccc(F)cc3OC(C)C)n[nH]2)cc(OC)c1OC 6.57%
COc1ccccc1CNC(=O)c1cc(-c2cc(F)ccc2OC)n[nH]1 18.6%
CC(=O)c1ccc(Nc2nc(C(N)c3ccccc3)cs2)cc1 (stereo unspecified) 2.63%
C[C@@H]1CN([C@@H](C)CO)S(=O)(=O)c2ccc(-c3ccc(C(=O)N(C)C)cc3)cc2O[C@@H]1CN(C)Cc1ccccc1C(=O)O 16.1%
COc1ccc(F)c(-c2nc(CN3CCC(c4ccccc4)CC3)c(C)o2)c1 -19.4%
COc1ccc(Cn2nnc3c(=O)[nH]c(C4CCN(C(=O)c5ccccc5Cl)CC4)nc32)cc1 -22.4%

Max response, negative = inhibition, active:
COc1ccccc1N1CCN(CCCCOc2ccc(F)cc2)CC1 -78.2%
COc1ccc(C(CNC(=O)COc2ccccc2OC)N2CCCCC2)cc1 (stereo unspecified) -53.8%
S=c1[nH]nc(-c2ccc(Cl)cc2)n1CC1CCCO1 (stereo unspecified) -72%
CSc1ncnc2c1ncn2CCCNCC1CCCCC1 -105%
O=C(NC1=CC(=O)c2ccccc2C1=O)c1ccccc1 -88.8%
CN(C)C(CNC(=O)c1cc2ccccc2o1)c1ccccc1 (stereo unspecified) -82.9%
CCOc1ccc(CN2CCN(Cc3c[nH]c4ccccc34)CC2)cc1 -60%
Oc1ccc2ccccc2c1N=Nc1nccs1 -67.4%
Cc1ccc(CS(=O)(=O)c2ncc(Cl)c(C(=O)Nc3nnc(C)s3)n2)cc1 -73.5%
CCOC(=O)c1cnc(-n2nc(C)cc2C)nc1NNc1cc(C)nc(-c2ccccc2)n1 -53.4%
O=C(Cc1csc(Nc2nc(=S)[nH]c3ccccc23)n1)NCCCN1CCN(c2cccc(Cl)c2)CC1 -83.7%
CC(C)=C(NC(=O)c1ccccc1)C(=O)N/N=C(\C)c1ccccc1O -73.8%
COc1ccc(/C=N/NC(=O)c2ccc3c(c2)OCCO3)c(OC)c1 -64.3%
CCN1CCN(C(=O)c2cc3cc4ccc(OC)cc4nc3s2)CC1 -89.5%
Cc1ccc(-c2c[n+](CC(=O)Nc3ccccc3)c3n2CCC3)cc1 -65.6%
COc1cc(F)ccc1-c1cc(C(=O)NCC2CCCCC2)[nH]n1 -75.3%
COc1ccc(CN2CCC(c3nc4ccc(Cl)cc4[nH]3)CC2)cc1 -101%
